# Measured values taken from the supplement of paper PMC8728848.
# About 410 targets per protein were measured; listed, in parts, are those with the strongest signals and a random draw of the rest.
# B1: Mermaid1 (Stilbonema majum) (protein)
# chain: MGSSHHHHHHSSGLVPRGSHMAASGWLRSPQGTVVKLYRRSLSWSKADEFCKDVDGRLVVDRTADMHLFLIKNVLKEKKSRVWVGLRRTAPHSRTWIWSDGTRQNEDDLDANLWLRDEPNDAAGEEECALFMYSPWEKAWGLNDYLCRGGCRSYQFICEKWIR
# Experiments:
# Test in all cases: glycan array binding signal (z-score within array); higher = stronger binding
# Details in all cases: glycan notation: IUPAC condensed, linker removed
# [1] = molecular target: Fuc(a1-2)Gal(b1-3)GalNAc(a1-3)[Fuc(a1-2)]Gal(b1-4)Glc
# How it was run: (§1)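 Glycan array data came from 3228 arrays in the Consortium for Functional Glycomics database, and only arrays with an available protein sequence were kept. Glycan names were put into IUPAC-condensed notation, and columns mapping to the same glycan were averaged. The binding signal is a within-array Z-score, averaged across arrays of one protein sequence run at different concentrations or buffers and across linkers. A negative Z-score can be read as non-binding.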
# [2] = molecular target: Fuc(a1-2)Gal(b1-3)[Fuc(a1-4)]GlcNAc
# How it was run: as §1
# [3] = molecular target: Fuc(a1-2)Gal(b1-4)Glc6S
# How it was run: as §1
# [4] = molecular target: Fuc(a1-2)Gal(b1-4)GlcNAc(b1-2)Man(a1-3)[Fuc(a1-2)Gal(b1-4)GlcNAc(b1-2)Man(a1-6)]Man(b1-4)GlcNAc(b1-4)[Fuc(a1-6)]GlcNAc
# How it was run: as §1
# [5] = molecular target: Fuc(a1-2)Gal(b1-4)GlcNAc(b1-6)GalNAc
# How it was run: as §1
# [6] = molecular target: Fuc(a1-2)Gal(b1-4)[Fuc(a1-3)]GlcNAc
# How it was run: as §1
# [7] = molecular target: Fuc(a1-2)Gal6S(b1-3)GlcNAc6S
# How it was run: as §1
# [8] = molecular target: Fuc(a1-2)Gal6S(b1-4)Glc
# How it was run: as §1
# [9] = molecular target: Fuc(a1-2)[Gal(a1-3)]Gal(b1-3)GalNAc
# How it was run: as §1
# [10] = molecular target: Fuc(a1-2)[Gal(a1-3)]Gal(b1-3)GlcNAc(b1-2)Man(a1-3)[Fuc(a1-2)[Gal(a1-3)]Gal(b1-3)GlcNAc(b1-2)Man(a1-6)]Man(b1-4)GlcNAc(b1-4)GlcNAc
# How it was run: as §1
# [11] = molecular target: Fuc(a1-2)[Gal(a1-3)]Gal(b1-3)GlcNAc(b1-2)Man(a1-3)[Fuc(a1-2)[Gal(a1-3)]Gal(b1-3)GlcNAc(b1-2)Man(a1-6)]Man(b1-4)GlcNAc(b1-4)[Fuc(a1-6)]GlcNAc
# How it was run: as §1
# [12] = molecular target: Fuc(a1-2)[Gal(a1-3)]Gal(b1-4)GlcNAc(b1-2)Man
# How it was run: as §1
# [13] = molecular target: Fuc(a1-3)[Gal(b1-4)]GlcNAc(b1-2)Man(a1-3)[Fuc(a1-3)[Gal(b1-4)]GlcNAc(b1-2)Man(a1-6)]Man(b1-4)GlcNAc(b1-4)GlcNAc
# How it was run: as §1
# [14] = molecular target: Fuc(a1-3)[Gal(b1-4)]GlcNAc(b1-3)Gal(b1-4)[Fuc(a1-3)]GlcNAc(b1-3)Gal(b1-4)[Fuc(a1-3)]GlcNAc
# How it was run: as §1
# [15] = molecular target: Fuc(a1-3)[Gal3S(b1-4)]Glc
# How it was run: as §1
# [16] = molecular target: Gal(a1-3)Gal(b1-3)[Fuc(a1-4)]GlcNAc(b1-2)Man(a1-3)[Gal(a1-3)Gal(b1-3)[Fuc(a1-4)]GlcNAc(b1-2)Man(a1-6)]Man(b1-4)GlcNAc(b1-4)GlcNAc
# How it was run: as §1
# [17] = molecular target: Gal(a1-3)Gal(b1-4)GlcNAc(b1-2)Man
# How it was run: as §1
# [18] = molecular target: Gal(a1-3)Gal(b1-4)GlcNAc(b1-6)GalNAc
# How it was run: as §1
# [19] = molecular target: Gal(b1-3)GlcNAc(a1-6)Gal(b1-4)GlcNAc
# How it was run: as §1
# [20] = molecular target: Gal(b1-3)GlcNAc(b1-2)[Gal(b1-3)GlcNAc(b1-6)]Man(a1-6)[Gal(b1-3)GlcNAc(b1-2)Man(a1-3)]Man(b1-4)GlcNAc(b1-4)GlcNAc
# How it was run: as §1
# [21] = molecular target: Gal(b1-3)GlcNAc(b1-3)Gal(b1-4)GlcNAc(b1-2)[Gal(b1-3)GlcNAc(b1-3)Gal(b1-4)GlcNAc(b1-6)]Man(a1-6)[Gal(b1-3)GlcNAc(b1-3)Gal(b1-4)GlcNAc(b1-2)Man(a1-3)]Man(b1-4)GlcNAc(b1-4)[Fuc(a1-6)]GlcNAc
# How it was run: as §1
# [22] = molecular target: Gal(b1-3)GlcNAc(b1-3)Gal(b1-4)GlcNAc(b1-3)Gal(b1-4)GlcNAc(b1-2)[Gal(b1-3)GlcNAc(b1-3)Gal(b1-4)GlcNAc(b1-3)Gal(b1-4)GlcNAc(b1-6)]Man(a1-6)[Gal(b1-3)GlcNAc(b1-3)Gal(b1-4)GlcNAc(b1-3)Gal(b1-4)GlcNAc(b1-2)Man(a1-3)]Man(b1-4)GlcNAc(b1-4)[Fuc(a1-6)]GlcNAc
# How it was run: as §1
# [23] = molecular target: Gal(b1-3)[Neu5Ac(a2-6)]GlcNAc(b1-4)Gal(b1-4)Glc
# How it was run: as §1
# [24] = molecular target: Gal(b1-4)Gal
# How it was run: as §1
# [25] = molecular target: Gal(b1-4)GalNAc(a1-3)[Fuc(a1-2)]Gal(b1-4)GlcNAc
# How it was run: as §1
# [26] = molecular target: Gal(b1-4)GlcNAc(b1-2)Man(a1-3)[Man(a1-6)]Man(b1-4)GlcNAc(b1-4)GlcNAc
# How it was run: as §1
# [27] = molecular target: Gal(b1-4)GlcNAc(b1-2)[Gal(b1-4)GlcNAc(b1-4)]Man(a1-3)[Gal(b1-4)GlcNAc(b1-2)Man(a1-6)]Man(b1-4)GlcNAc(b1-4)GlcNAc
# How it was run: as §1
# [28] = molecular target: Gal(b1-4)GlcNAc(b1-2)[Gal(b1-4)GlcNAc(b1-4)]Man(a1-3)[GlcNAc(b1-4)][Gal(b1-4)GlcNAc(b1-2)[Gal(b1-4)GlcNAc(b1-6)]Man(a1-6)]Man(b1-4)GlcNAc(b1-4)GlcNAc
# How it was run: as §1
# [29] = molecular target: Gal(b1-4)GlcNAc(b1-2)[Gal(b1-4)GlcNAc(b1-6)]Man(a1-6)[Gal(b1-4)GlcNAc(b1-2)Man(a1-3)]Man(b1-4)GlcNAc(b1-4)GlcNAc
# How it was run: as §1
# [30] = molecular target: Gal(b1-4)GlcNAc(b1-3)Gal(b1-4)GlcNAc(b1-2)[Gal(b1-4)GlcNAc(b1-3)Gal(b1-4)GlcNAc(b1-6)]Man(a1-6)[Gal(b1-4)GlcNAc(b1-3)Gal(b1-4)GlcNAc(b1-2)Man(a1-3)]Man(b1-4)GlcNAc(b1-4)GlcNAc
# How it was run: as §1
binder,measurement,setting,value
B1,glycan array binding signal (z-score),[1],-0.132
same,glycan array binding signal (z-score),[2],-0.578
same,glycan array binding signal (z-score),[3],2.97
same,glycan array binding signal (z-score),[4],3.06
same,glycan array binding signal (z-score),[5],-0.219
same,glycan array binding signal (z-score),[6],0
same,glycan array binding signal (z-score),[7],1.58
same,glycan array binding signal (z-score),[8],-0.65
same,glycan array binding signal (z-score),[9],3.08
same,glycan array binding signal (z-score),[10],-0.403
same,glycan array binding signal (z-score),[11],-0.259
same,glycan array binding signal (z-score),[12],-0.732
same,glycan array binding signal (z-score),[13],-0.717
same,glycan array binding signal (z-score),[14],-0.381
same,glycan array binding signal (z-score),[15],0.419
same,glycan array binding signal (z-score),[16],2.49
same,glycan array binding signal (z-score),[17],-0.331
same,glycan array binding signal (z-score),[18],-0.176
same,glycan array binding signal (z-score),[19],0.067
same,glycan array binding signal (z-score),[20],-0.787
same,glycan array binding signal (z-score),[21],4.98
same,glycan array binding signal (z-score),[22],6.8
same,glycan array binding signal (z-score),[23],-0.953
same,glycan array binding signal (z-score),[24],3.2
same,glycan array binding signal (z-score),[25],1.62
same,glycan array binding signal (z-score),[26],2.41
same,glycan array binding signal (z-score),[27],0.823
same,glycan array binding signal (z-score),[28],-1.01
same,glycan array binding signal (z-score),[29],-0.567
same,glycan array binding signal (z-score),[30],4.04
